# Screens as filed in PubChem.
# Rows were chosen to be rich in hits. Some 3.4% of all compounds tested hit in one or more screens of this group.
# LGR2 antag: Drosophila LGR2 receptor signaling inhibition; HEK293 LGR2, CRE-luciferase, bursicon-stimulated, 4 h; inhibition, % at 9.99 µM; hit rate 0.35% among 380,000; AID 720647;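 active = drop in luminescence signal, shown as inhibition above about 50% in the replicate tests, limit read from the data, passing the limit was not always enough; inconclusive = probably only some replicates passing the limit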;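 note: agonist challenge used bursicon conditioned medium at about half maximal strength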
# Ecoli rRNA inh: selective bacterial rRNA inhibition in E. coli; E. coli WT GFP vs humanized-ribosome RFP mutants, fluorescence, 24 h; hits give low values; DMSO median 0, no signal -100; GFP signal change (wild-type ribosome), % (test concentration not listed); hit rate 1.6% among 350,000; AID 720706;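 active = significant combined selectivity score with lowered wild-type GFP, culture density cut under 30%, mutant RFP and density less affected; inactive = any of these conditions unmet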
# PGC1a acetyl inh: modulators of PGC1a acetylation; U2OS PGC1a acetylation, AlphaScreen anti-acetyl-lysine; with virally co-expressed GCN5 acetyltransferase; inhibition, % at 15.6 µM; hit rate 0.17% among 350,000;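 active = every replicate shows inhibition of at least 40%; inconclusive = mean inhibition at least 40% but some replicate below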
# SIRT5 inh: sirtuin-5 (human) deacylase inhibition; Q9NXA8; Purified SirT5, succinyl-peptide AMC, trypsin-coupled fluorescence; inhibition, % at 15 µM; hit rate 1.1% among 330,000; in the data active = inhibition above about 15%; inconclusive = no clear call, values can overlap the other calls
# Target sequence (Q9NXA8 whole entry, looked up): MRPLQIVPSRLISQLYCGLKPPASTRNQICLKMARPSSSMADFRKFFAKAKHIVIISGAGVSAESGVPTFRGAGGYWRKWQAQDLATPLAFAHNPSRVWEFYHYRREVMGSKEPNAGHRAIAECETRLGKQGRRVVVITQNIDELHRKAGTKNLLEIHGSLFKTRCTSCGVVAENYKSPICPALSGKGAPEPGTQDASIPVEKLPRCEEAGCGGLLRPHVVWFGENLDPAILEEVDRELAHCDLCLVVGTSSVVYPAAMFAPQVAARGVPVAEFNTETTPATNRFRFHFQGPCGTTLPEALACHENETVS
# EWS-Fli inh: blocks EWS/Fli oncoprotein-driven transcription | A673 NR0B1-luciferase reporter, viability-normalised | inhibition, % at 12.6 µM | hit rate 0.67% among 350,000 | AID 651661;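 active = mean inhibition of at least 50% after viability correction, with every replicate also passing that limit; inconclusive = mean reaches 50% but only one of two replicates passes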;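 note: firefly luciferase signal divided by Alamar Blue viability fluorescence both relative to DMSO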
# PAX8 inh HTS: inhibitors of PAX8 transcriptional activity in RMG-I cells. RMG-I TPO-luciferase reporter, SteadyGlo, 24 h. inhibition, % at 12.6 µM. hit rate 1.2% among 360,000;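 active = mean replicate inhibition at least 60% with every replicate also reaching 60%; inconclusive = only one of the two criteria is met; inactive = mean below 60% and not all replicates reaching 60%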;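 note: luciferase light reporting Pax8 driven TPO promoter activity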
# Numbers stand for hits; 0 = inactive; ? = inconclusive; - = no result shown; ! = not confirmed by another sample.
SMILES,LGR2 antag,Ecoli rRNA inh,PGC1a acetyl inh,SIRT5 inh,EWS-Fli inh,PAX8 inh HTS
Cc1noc(C)c1NC(=O)Nc1ccc2c(c1)CC(=O)N([C@@H](C)CO)C[C@@H](C)[C@H](CN(C)S(=O)(=O)c1ccccc1)O2,0,0,0,0,0,0
Cn1nc(C(F)(F)F)c2cc(C(=O)Nc3ccc(C(F)(F)F)cc3)sc21,0,-39,0,0,0,0
COc1ccccc1S(=O)(=O)N(C)C[C@H]1Oc2cc(C#CCC3CCCC3)ccc2S(=O)(=O)N([C@@H](C)CO)C[C@@H]1C,0,0,0,19,0,82
Cc1ccc(S(=O)(=O)Nc2ccc3c(c2)C(=O)N([C@H](C)CO)C[C@@H](C)[C@H](CN(C)C(=O)Nc2ccc(F)cc2)OCCCC[C@@H](C)O3)cc1,0,0,0,0,0,61
C[C@H](CO)N1C[C@H](C)[C@H](CN(C)Cc2ccncc2)Oc2ncc(C#CC3CCCC3)cc2C1=O,0,0,0,0,0,0
CCN(CC)CC(=O)Nc1sc(C)cc1C(=O)c1ccc(C)cc1,0,0,0,0,0,0
O=C(c1ccccn1)N1CC2(C1)[C@@H](c1ccccc1)[C@H](CO)N2C(=O)C1CCC1,0,0,0,0,0,0
COc1cccc(-c2ccc([C@H]3[C@@H](C#N)N(C(=O)c4ccccn4)[C@@H]3CO)cc2)c1,0,0,0,0,0,0
COc1cccc(C#Cc2cnc3c(c2)C(=O)N([C@H](C)CO)C[C@H](C)[C@@H](CN(C)C(C)=O)O3)c1,0,0,0,-,0,-
COc1ccc(-c2csc(NC(=O)c3ccc(OCC(=O)N4CCOCC4)c(OC)c3)n2)cc1,92,0,0,-,0,0
C[C@@H]1CCCCO[C@@H](CN(C)Cc2ccc(Cl)c(Cl)c2)[C@@H](C)CN([C@H](C)CO)C(=O)c2cc(NC(=O)c3ccncc3)ccc2O1,0,0,0,15.1,0,0
C[C@H](CO)N1C[C@H](C)[C@H](CN(C)C(=O)Nc2ccc(C(F)(F)F)cc2)OCc2cnnn2CCCC1=O,0,-11!,0,0,0,0
CCCCOc1ccc(C(=O)Nc2ccc(S(=O)(=O)Nc3onc(C)c3C)cc2)cc1,0,-24,-,0,0,-
COC(=O)c1ccc(N2CCC(c3cc(-c4ccc(OC)cc4)n[nH]3)CC2)c([N+](=O)[O-])c1,-,-,0,-,-,0
Cc1ccc(S(=O)(=O)N2CCCc3ccccc32)cc1,0,0,0,0,0,0
CN(C)c1ccc(/C=C2\CCC/C(=C\c3ccccc3)C2=O)cc1,0,0,-,0,0,0
O=C(c1ccccc1)c1ccccc1,-,0,0,0,0,-
CCS(=O)(=O)Nc1ccc2c(c1)C(=O)N(C)C[C@H](OC)[C@H](C)CN(C(=O)C1CCC1)[C@H](C)CO2,0,0,0,0,0,0
CC(=O)N(C)C[C@@H]1Oc2ccccc2C(=O)N(C)C[C@@H]1C,-,0,-,-,-,-
Cc1ccc(S(=O)(=O)Nc2ccc3c(c2)C(=O)N([C@H](C)CO)C[C@H](C)[C@H](CN(C)C)OCCCC[C@@H](C)O3)cc1,0,0,0,-,0,0
O=C(COC(=O)[C@H](Cc1c[nH]c2ccccc12)NC(=O)c1cccs1)NCc1ccccc1,0,0,0,0,0,66
Cc1sc(NC(=O)c2ccco2)c(C(c2ccccc2)N2CCC(C)CC2)c1C (centres undefined),0,0,0,18,0,0
C[C@H](CO)N1C[C@H](C)[C@H](CN(C)S(=O)(=O)c2ccccc2)OCCCC[C@H](C)Oc2ccc(NS(=O)(=O)c3cn(C)cn3)cc2C1=O,0,0,0,0,0,0
O=C(O)c1ccc(N/N=C/c2cc3cc4c(cc3nc2Cl)OCCO4)cc1,60,0,0,0,0,0
CO[C@@H]1CN(C)C(=O)c2cc(NC(=O)Nc3c(C)noc3C)ccc2OC[C@@H](C)N(C)C[C@H]1C,0,0,0,-,0,0
SMILES,LGR2 antag,Ecoli rRNA inh,PGC1a acetyl inh,SIRT5 inh,EWS-Fli inh,PAX8 inh HTS
COc1cc(/C=N/NC(=O)c2ccc(-n3cccc3)cc2)ccc1O,0,-,-,-,-,72
CN(C(=O)COC(=O)c1nc(Cl)c(Cl)c(Cl)c1Cl)C1CCS(=O)(=O)C1 (centres undefined),103,0,-,0,0,0
Cc1c(C(=O)N/N=C/c2ccc(Cl)cc2)[nH]c2ccc(Cl)cc12,0,0,-,0,59.5,0
COc1ccc(-c2cn(-c3ccc(Br)cc3)c3[n+]2CCS3)cc1,0,0,0,0,0,65
CC(C)NC(=O)N(C)C[C@@H]1Oc2ccc(N)cc2CC(=O)N(C)C[C@H]1C,-,0,-,-,-,-
Cc1cc(N2C(=O)C(O)=C(C(=O)c3ccc(C)o3)C2c2cccc(Cl)c2)no1 (centres undefined),-,0,0,-,0,0
CC(=O)N(C)C[C@@H]1Oc2ncc(C#Cc3cccnc3)cc2C(=O)N([C@H](C)CO)C[C@H]1C,0,0,0,0,0,-
c1ccc(CNCCCNCCCCNCCCNCc2ccccc2)cc1,0,0,0,0,0,86
CC1CC(C)CN(C(=S)SCc2nc(N)nc(Nc3ccccc3)n2)C1 (centres undefined),0,-22,-,0,0,0
C[C@@H]1CN([C@H](C)CO)S(=O)(=O)c2ccc(/C=C/c3ccccc3)cc2O[C@H]1CN(C)C(=O)Nc1ccc(F)cc1,0,0,0,0,0,-
O=C(CCc1ccc(S(=O)(=O)NCc2ccccc2)cc1)NCc1ccco1,0,0,0,0,0,156.5
CCS(=O)(=O)N[C@H]1C=C[C@@H](CC(=O)NCc2ccc(Cl)cc2)O[C@H]1CO,0,0,0,-,0,0
CCCn1nnnc1NCc1ccc(Cl)cc1Cl,0,-28.8,0,0,0,0
COC(=O)C[C@H]1CC[C@@H]2[C@@H](COc3ccc(NC(=O)c4cccc(F)c4)cc3C(=O)N2C)O1,0,0,0,0,0,0
CCCCC1=CC2=C(c3ccco3)C(=O)C(C)(OC(=O)c3ccc(OC)cc3)C(=O)C2=CN1CCCOC(C)C (centres undefined),0,0,0,34,0,0
COc1cccc(NC(=O)c2cnn(-c3ccccc3)c2C)c1,0,0,-,0,0,0
C[C@H](CO)N1C[C@H](C)[C@H](CN(C)C(=O)CC2CC2)Oc2cc(-c3ccncc3)ccc2S1(=O)=O,0,0,0,0,0,-
CC1(C)CC(=O)C(N=Nc2ccc(F)cc2)=C(O)C1,0,0,0,30,0,0
COc1ccc(F)cc1-c1cc(NC=O)c2ncc(-c3cc(OC)c(OC)c(OC)c3)n2c1,0,0,0,-,60,90
COc1ccc2c3c([nH]c2c1)[C@@H](CO)N(CC1CC1)CC31CN(C(=O)Nc2cccc(F)c2)C1,0,0,0,0,0,-
CCCCC(=O)Nc1ncc([N+](=O)[O-])s1,0,0,0,0,0,0
Cc1onc(-c2ccccc2Cl)c1C(=O)N1CCN(c2cccc(Cl)c2)CC1,0,0,0,0,54,0
N#C[C@H]1[C@@H](c2ccc(C#CCC3CCCC3)cc2)[C@@H](CO)N1C(=O)c1ccccn1,0,0,0,0,0,74
